{"source": "PubChem BioAssay (NCI)", "note": "“And” between values parts separate entries of the source, which are not always exact repeats. Equal entries are not always repeated. About 83,000 compounds went through this panel and 20% of them were active in at least one assay; those are over-represented in the sample as a whole.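 Treatment: one concentration, 48 hours, 96-well format. Scoring: percent growth, with anything below 10 considered active.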 The source made the active and inactive calls."}
{"test_system": "MDA-MB-468 breast", "test": "NCI-60 one-dose screen, 48 h (100 = growth as untreated, 0 = no growth, -100 = all killed)", "conditions": "10 µM unless noted"}
{"smiles": "CC(C)(C)c1nn(-c2ccccc2)c2c1CC1(CN2Cc2ccc(Cl)cc2)C(=O)c2ccccc2C1=O", "growth": "88.1% (inactive)"}
{"smiles": "Cn1cc(-c2nc3c(F)cc4[nH]ncc4c3c3c2CCCC3)c(C(F)F)n1", "growth": "52.9% (inactive)"}
{"smiles": "CCOc1ccc2[nH]c(=S)sc2c1", "growth": "107% (inactive)"}
{"smiles": "O=C(Nc1ccccc1O)c1ccc(CNC(=O)c2sccc2Nc2ccnc(C(F)(F)F)c2)cc1", "growth": "14.8% (inactive)"}
{"smiles": "NS(=O)(=O)c1ccc(-n2cc(CN3CCCCC3)nn2)cc1", "growth": "101% (inactive)"}
{"smiles": "CS(=O)(=O)OC1CC(n2ccc(=O)[nH]c2=O)OC1COC(c1ccccc1)(c1ccccc1)c1ccccc1", "note": "(stereo not given)", "growth": "110% (inactive)"}
{"smiles": "Cc1nn(-c2ccccc2)cc1/C=C1\\SC(N2CCCCC2)=NC1=O", "growth": "96.3% (inactive)"}
{"smiles": "COc1cc(C2CC(c3cccc(Nc4ccncc4)c3)=NN2c2ccccc2)cc(OC)c1OC", "note": "(stereo not given)", "growth": "25.8% (inactive)"}
{"smiles": "O=c1nc(N2CCOCC2)oc2c(-c3cccc4ccccc34)cccc12", "growth": "76.5% (inactive)"}
{"smiles": "Cc1cccc(NC(=O)Nc2ccc(-n3cnc4cc(-c5ccc(O)cc5)ccc43)cc2)c1", "growth": "38.4% (inactive)"}
{"smiles": "CC[C@]12C=CCN3CC[C@@]4(c5cc(NC(=O)CCC(=O)OCc6cn(Cc7ccc(F)cc7)nn6)c(OC)cc5N(C)[C@H]4[C@@](O)(C(=O)OC)[C@@H]1OC(C)=O)[C@@H]32", "growth": "104% (inactive)"}
{"smiles": "N/C(=N\\C(N)=N\\c1nc2ccccc2s1)c1ccncc1", "growth": "56.6% (inactive)"}
{"smiles": "CCCCCCCCCCCCCC[n+]1ccc(C)cc1", "growth": "-29.9% (active)"}
{"smiles": "CCOC(=O)/C=C1\\S/C(=N\\Nc2cc(=O)[nH]c3ccc(OC)cc23)N(c2ccccc2)C1=O", "growth": "101% (inactive)"}
{"smiles": "CCOC(=O)/C=C1\\SC(=Nc2ccc(C#N)cc2)N(CCN2C(=O)/C(=C/C(=O)OCC)SC2=Nc2ccc(C#N)cc2)C1=O", "growth": "55.3% (inactive)"}
{"smiles": "CCc1nc(C(N)=O)c(Nc2ccc(N3CCC(N4CCN(C)CC4)CC3)c(OC)c2)nc1NC1CCOCC1", "growth": "69.7% (inactive)"}
{"smiles": "COc1ccc(CNCCN2C(=O)c3ccc4c5c(ccc(c35)C2=O)C(=O)N(CCNCc2ccc(OC)c(OC)c2OC)C4=O)c(OC)c1OC", "growth": "-87.2% (active)"}
{"smiles": "O=C1C(N2CCOCC2)=Cc2cccc3cccc1c23", "growth": "72% (inactive)"}
{"smiles": "CCOc1ccc2c(S(=O)(=O)O)cccc2c1[N+](=O)[O-]", "growth": "104% (inactive) and 106% (inactive)"}
{"smiles": "NCCCOc1cc2ccccc2cc1C(=O)NCCCOc1cc2ccccc2cc1C(=O)Nc1ccc(Cl)cc1O", "growth": "-89.6% (active)"}
{"smiles": "CC(=O)Oc1ccc(CCN2C(=O)CSC2=S)cc1", "growth": "-12.9% (active)"}
{"smiles": "CN1CCN(c2nc(C3=C(c4c[nH]c5ccccc45)C(=O)NC3=O)c3ccccc3n2)CC1", "growth": "131% (inactive)"}
{"smiles": "COc1cc(-c2nc(-c3nnc(-c4ccccc4Cl)o3)c3ccccn23)cc(OC)c1OC", "growth": "88.5% (inactive)"}
{"smiles": "Cn1c(N2NC(=O)C(N=Nc3ccc(S(N)(=O)=O)cc3)C2=O)nc(-c2ccco2)c(C#N)c1=O", "note": "(stereo not given)", "growth": "-17.9% (active)"}
{"smiles": "CC(=O)c1ccc(NS(=O)(=O)c2cccc(C(=O)Nc3ccc(Br)cc3)c2)cc1", "growth": "15.3% [25 µM] (inactive)"}
{"smiles": "CNCCNc1nc2ccccc2c2c(=O)c3cc(OC)ccc3sc12", "growth": "44.7% (inactive)"}
{"smiles": "Cc1cc(Cl)ccc1NC(=O)c1cc2ccccc2cc1O", "growth": "-9.61% (active)"}
{"smiles": "CN1CCN(c2nc(-c3csc(-c4ccncc4)n3)cc3ccccc23)CC1", "growth": "25.8% (inactive)"}
{"smiles": "C[C@@H]1O[C@@H](O[C@H]2[C@@H](OC(=O)[C@]34CCC(C)(C)C[C@H]3C3=CC[C@@H]5[C@@]6(C)C[C@H](O)[C@H](O[C@@H]7O[C@H](CO)[C@@H](O)[C@H](O)[C@H]7O)[C@@](C)(CO)[C@@H]6CC[C@@]5(C)[C@]3(C)C[C@H]4O)OC[C@@H](O)[C@@H]2O)[C@H](O)[C@H](O[C@@H]2OC[C@@H](O)[C@H](O[C@@H]3OC[C@](O)(CO)[C@H]3O[C@@H]3OC[C@@H](O)[C@H](O)[C@H]3O)[C@H]2O)[C@H]1O[C@@H]1OC[C@](O)(CO)[C@H]1O", "growth": "-24.2% (active)"}
{"smiles": "CCOC(=O)c1c(C)c2c(n1C)CSc1cc(S(=O)(=O)c3ccccc3)c(=O)[nH]c1-2", "growth": "2.42% [100 µM] (active)"}
{"smiles": "CCNc1nc(-c2ccc(F)cc2)c(C#N)c(=O)n1C", "growth": "45% (inactive)"}
{"smiles": "COc1cc(/C=N/n2cnc3oc(-c4ccccc4)cc3c2=N)cc(CN2CCCCC2)c1O", "growth": "-35.8% (active)"}
{"smiles": "COc1ccc(-c2cc(=O)[nH]c3c(OC)c4ccccc4c(OC)c23)cc1", "growth": "-0.192% (active)"}
{"smiles": "NC(=O)CSc1nc(-c2ccc(F)cc2)cc(-c2ccco2)n1", "growth": "71.7% (inactive)"}
{"smiles": "CC(C)C[C@@H](NC(=O)[C@@H](Cc1ccccc1)NC(=O)c1cnccn1)B1O[C@H]2[C@H](O)[C@@H](C(=O)NCCCC[C@@H]3NC(=O)[C@@H](Cc4ccccc4)NC(=O)[C@H](CC(=O)O)NC(=O)CNC(=O)[C@H](CCCN=C(N)N)NC3=O)O[C@@H](CN)[C@H]2O1", "growth": "-45.5% (active)"}
{"smiles": "CSc1nc(N)c2c(n1)N(C)C=NS2(=O)=O", "growth": "107% (inactive)"}
{"smiles": "CN(C)c1ccc(/C=N/Nc2nc(N/N=C/c3ccc(N(C)C)cc3)nc(N3CCCCC3)n2)cc1", "growth": "36.3% (inactive)"}
{"smiles": "COc1cc(/C=C/C(=O)c2ccc(NC(=O)CSc3nnc(-c4ccc(-c5nc6ccc(Cl)cc6[nH]5)cc4)o3)cc2)cc(OC)c1OC", "growth": "103% (inactive)"}
{"smiles": "O=C(/C=C/c1cc2ccccc2[nH]c1=O)c1ccc(O)cc1", "growth": "0.877% (active)"}
{"smiles": "COc1ccc(F)cc1/C=C/C(=O)/C=C(/C=C/c1cc(F)ccc1OC)OB(F)F", "growth": "31.5% (inactive)"}
